aSyn UTR act: Activators via SNCA 5'UTR binding, MLPCN; alpha-synuclein 5'UTR reporter, activators screen; actives 7.1% (n = 300,000); activity score, % (tested at 7.5 µM), hits read low; AID 1814; in the data active = activity score below about -60%
* hit, by the source's call. The list is a sample of the results.

SMILES	aSyn UTR act
O=C1C(C=Nc2ccc(F)cc2)=C(O)c2ccccc21	-213.9*
O=C(NC1CCCCCC1)C(=S)NCc1ccccc1	-86.0*
CC(C)(C)C1CCc2nc(NC(=O)Cc3cn4ccsc4n3)sc2C1 (configuration not stated)	-65.6*
COc1ccc(-c2nnc3sc(C4CCCCC4)nn23)cc1OC	65.3
CCOc1ccc(-c2cn(-c3cccc(SC)c3)c(=O)[nH]2)cc1	-71.9*
COc1cc(NC(=O)C/C(C)=N/NC(=O)c2ccccn2)c(OC)cc1Cl	-80.3*
COc1ccc(-c2cc(-c3cc(OC)ccc3O)[nH]n2)cc1	-199.2*
CNc1ccccc(-c2ccc3cc4c(cc3n2)OCO4)c1=O	-214.9*
CC(/C=N/NC(=O)c1cccnc1)=C\c1ccccc1	-124.2*
N#CCC(=O)N/N=C/c1ccc(OCc2ccccc2)cc1	-66.5*
C=CCN(c1ccccc1OC)S(=O)(=O)c1ccc(Cl)c(C(=O)Nc2ccc(N3CCOCC3)cc2)c1	89.2
O=C(Nc1cccnc1)c1ccc(-c2ccccc2)cc1	-162.8*
CCOC(=O)CNC(=O)c1ccc2c(c1)OCCO2	-64.5*
CN(C)C(=S)Nc1nc2ccccc2s1	-136.6*
Brc1cccc(Nc2nc(-c3cccnc3)cs2)c1	-150.3*
CC(C)(C)c1ccc(/C=C/C(=O)c2ccc(NC3=NCCCS3)cc2)cc1	-107.4*
COc1ccc(-c2cc(C(=O)Nc3cccnc3)no2)cc1OC	-187.2*
Oc1ccc(Br)cc1-c1ccnn1-c1ccccc1	-113.8*
CCC(=O)C1CCCN(C(=O)c2ccc3nc(-c4cccc(OC)c4)oc3c2)C1 (configuration not stated)	-84.5*
N#Cc1ccccc1/C=N/Nc1nc(-c2ccccc2)c2cc(Cl)ccc2n1	-95.2*
CCOC(=O)N1CCN(C(=O)CCSc2ccccc2)CC1	-108.4*
CSC1=NNC(c2ccc(C(C)(C)C)cc2)=NN1	-106.4*
C/C(=N\Nc1ncc(Cl)cc1Cl)c1ccccn1	100.5
CC(C)(C)C(=O)/C(=C\c1cccc([N+](=O)[O-])c1)n1cncn1	-129.0*
CC(=O)Nc1cccc(OCCCNC(=O)c2ccc(C(C)(C)C)cc2)c1	-71.7*
SMILES	aSyn UTR act
COC(=O)c1ccn(Cc2ccccc2Cl)n1	-105.9*
Cc1ccc(Nc2n[nH]c(C)c2[N+](=O)[O-])cc1C	-164.5*
CN(c1ccc(O)cc1)c1nc(-c2cccs2)cs1	-237.6*
COc1cccc(NC(=O)C(=O)NCCc2ccc(F)cc2)c1	-109.2*
COCc1nc2oc3ccc(C)cc3c(=O)c2cc1C(=O)OC	-270.4*
CCCCOc1ccc(Br)cc1/C(C)=N/NC1=NCCN1	121.5
O=C(NCCCN1CCCCC1)c1ccc2c(=O)n(CCc3ccccc3)c(=O)[nH]c2c1	-82.1*
Cc1nc2oc3ccc(F)cc3c(=O)c2cc1C(=O)O	-75.3*
Cc1ccnc(SCC(=O)c2ccc(Br)cc2)c1C#N	-198.2*
CCN(CC)c1ccc(-c2nc3cnccc3n2C)cc1	-111.0*
Oc1ccc(/C=N\Nc2nncc(-c3ccccc3)n2)cc1	-174.0*
Cc1cccc(C(=O)Nc2ccc(C(=O)/C=C/c3ccncc3)cc2)c1	-159.8*
CCN(CC)CCNC(=O)c1ccc(NC(=O)c2ccc(S(=O)(=O)N3CCCCCC3)cc2)cc1	-64.0*
Fc1ccc(-c2nnc(Cc3ccc(Cl)cc3)o2)cc1	-85.9*
O=C(COc1ccc2ccccc2c1)NC1CC1	-127.7*
Cc1c2ccccc2nc2c(F)c(N(C)C)c(F)c(F)c12	-77.8*
C=CCN1N=C(/C=C/c2ccc(OC)cc2)CCC1=O	-84.3*
Cc1ccc(C(=O)Nc2ccc3ncccc3c2)cc1	84.1
COc1cccc(NC(=O)C(=O)NCCC2CCCCN2S(=O)(=O)c2ccccc2)c1 (configuration not stated)	-158.4*
Cc1c(OCc2ccccc2)cccc1OCc1ccccc1	-70.6*
COc1ccccc1Nc1nc2c(s1)CCC2	-68.2*
CCOC(=O)/C(C#N)=C/c1cc(C)n(-c2ccc(C)cc2)c1C	-129.8*
CC(=O)Nc1ccc(NC(=O)/C(Cl)=C/c2ccccc2)cc1	-117.5*
NC(=O)N/N=C/c1ccc(-c2cccc(C(F)(F)F)c2)o1	-84.1*
CCS(=O)(=O)c1ccc2oc(Nc3ccc(C(C)C)cc3)nc2c1	-94.8*
SMILES	aSyn UTR act
C1CCN=C(Nc2nc3c(s2)CCCC3)CC1	-138.9*
CCN1CCN(CCCNC(=O)c2ccc(/C=C3/Oc4ccccc4N(Cc4cccc(C)c4)C3=O)cc2)CC1	101.4
O=C(Cn1cnc2c(cnn2-c2ccc(F)cc2)c1=O)NCc1ccco1	-77.6*
C(=C\c1ccncc1)/c1ccccc1	-73.3*
Cc1c(/C=N\NC(=O)C2COc3ccccc3O2)c2ccccc2n1C (configuration not stated)	102.0
O=C(Nc1ccc2c(c1)OCO2)Nc1cnccn1	-98.3*
COc1cn(-c2ccccc2)nc1C(=O)Nc1ccccc1	-65.9*
O=C(Nc1ncccc1O)c1ccc2c(c1)OCCO2	-222.2*
O=C(NCCc1ccccc1)C(=O)c1c[nH]c2ccccc12	-199.5*
CC(=O)N1N=C(c2ccc(C)cc2)OC1c1ccc(C(C)C)cc1 (configuration not stated)	-181.7*
COC(=O)C1C(=O)c2c([nH]c(C(=O)OC3CCCC3C)c2C)CC1C (configuration not stated)	-168.2*
CCCN1CCC(=O)N([C@H](CSc2ccccc2)CC(C)C)CC1	-99.7*
O=c1oc2ccccc2cc1-c1nc2c(s1)CCCC2	43.8
CC1CCN(C(=O)c2cc3c(=O)n4ccccc4nc3s2)CC1	-77.7*
CC(=O)c1ccc(NC(=O)c2ccc(C)c(Br)c2)cc1	-125.5*
CCN1CCN(Cc2ccc(NC(=O)c3cc(NC(=O)c4cncc(-c5cccs5)c4)cc(OC)c3)cc2C(F)(F)F)CC1	108.8
CN(C)/C=N/c1nc(-c2ccc3c(c2)OCO3)cs1	-171.2*
Cc1ccc(-c2nc3ccccc3s2)cc1S(=O)(=O)N1CCOCC1	-66.0*
CC1=CCC(C(=O)O)C(C(=O)Nc2ccc(-c3nc4ccc(C)cc4s3)cc2)C1 (configuration not stated)	-131.2*
CCOC(=O)c1ccc(OS(=O)(=O)c2ccccc2)c(OC)c1	-195.4*
CCOCCCNC(=O)c1ccc(Br)cc1	-84.1*
Oc1c(C=Nc2ccccc2)sc2ccccc12	-65.2*
CC1CC1C(=O)Nc1nc2ccc(Cl)cc2s1 (configuration not stated)	-134.1*
O=C(CC1C(=O)NCCN1Cc1ccc(F)cc1Cl)NCc1ccon1 (configuration not stated)	-68.1*
COC(=O)/C(=C1/Oc2ccc(C(C)(C)C)cc2S1)C(F)(F)F	-224.4*
Cc1n[nH]c(=O)n1-c1ccc(OCc2ccccc2)cc1	-90.8*
COCc1cc(C)nc(SCC(=O)Nc2ccc(C)c(C)c2)c1C#N	-136.0*
CC(=O)Nc1nc2ccccc2n1Cc1ccc(Cl)cc1	50.7
O=C(/C=C/c1cccc([N+](=O)[O-])c1)c1ccc([N+](=O)[O-])o1	70.6

Bioassay records: PubChem BioAssay, Broad Institute
